# Shown are actives, neighbours in structure and some others; about 11% of the full set was active somewhere.
# Gal4-VP16 FLuc: VP16 counterscreen qHTS for inhibitors of ROR gamma transcriptional activity. Drosophila S2 Gal4-VP16 UAS-luciferase, luminescence, 20 h. Potency, µM (top dose mostly 53.6 µM), for inactives: at the highest dose activity, negative = inhibition, actives largely listed as inhibitors. hit rate 3.5% among 310,000;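 further: Gal4-VP16 expression switched on by copper sulfate through the metallothionein promoter; potency means the concentration at half of the fitted maximal effect; on the % scale 0 is the no-effect control and ±100 the full control effect; nearly all actives have a fitted effect of over 50% in size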
# MCF10A rereplic: A quantitative high throughput screen for small molecules that induce DNA re-replication in MCF 10a normal breast cells; MCF 10A DNA re-replication, Hoechst nuclear intensity, 48 h; Potency, µM (titrated, usually from 46.1 µM), without a hit: top-dose activity, positive = re-replication, actives largely listed as activators; hit rate 2.9% among 350,000; AID 624296, 2012; further: potency means the concentration at half of the fitted maximal effect; % of control where 0% means no effect; nearly all actives have a fitted effect of over 50% in size
# IL-1B inflam inh: qHTS for Inhibitors of Inflammasome Signaling: IL-1-beta AlphaLISA Primary Screen | THP-1 LPS/ATP IL-1B secretion, AlphaLISA, 16 h; hits give low values | activity change, % at 57.5 µM | hit rate 4.7% among 360,000 | AID 743279, 2014; in the data active means activity change below about -50%; inconclusive means mostly about -30% to -49%; further: on the % scale 0 is the no-effect control and ±100 the full control effect
#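 Secreted IL-1B measured by AlphaLISA bead assay after 16 h compound exposure of THP-1 cells; compounds (final up to 57.5 uM) added 1 h before LPS (250 ng/mL) and ATP (1.25 mM) stimulation; lower signal means less secretion.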
# RORgamma inh: qHTS for inhibitors of ROR gamma transcriptional activity | Drosophila S2 Gal4-RORgamma UAS-luciferase reporter, 20 h | Potency, µM (highest dose often 53.6 µM), for inactives: at the top dose activity change, negative = inhibition, usual class: inhibitors | hit rate 5.4% among 310,000 | Nuclear receptor ROR-gamma (Mus musculus), P51450; further: potency means the concentration at half of the fitted maximal effect; on the % scale 0 is the no-effect control and ±100 the full control effect; nearly all actives have a fitted effect of over 60% in size
# Target sequence (P51450 whole entry, looked up, the tested form may be a part): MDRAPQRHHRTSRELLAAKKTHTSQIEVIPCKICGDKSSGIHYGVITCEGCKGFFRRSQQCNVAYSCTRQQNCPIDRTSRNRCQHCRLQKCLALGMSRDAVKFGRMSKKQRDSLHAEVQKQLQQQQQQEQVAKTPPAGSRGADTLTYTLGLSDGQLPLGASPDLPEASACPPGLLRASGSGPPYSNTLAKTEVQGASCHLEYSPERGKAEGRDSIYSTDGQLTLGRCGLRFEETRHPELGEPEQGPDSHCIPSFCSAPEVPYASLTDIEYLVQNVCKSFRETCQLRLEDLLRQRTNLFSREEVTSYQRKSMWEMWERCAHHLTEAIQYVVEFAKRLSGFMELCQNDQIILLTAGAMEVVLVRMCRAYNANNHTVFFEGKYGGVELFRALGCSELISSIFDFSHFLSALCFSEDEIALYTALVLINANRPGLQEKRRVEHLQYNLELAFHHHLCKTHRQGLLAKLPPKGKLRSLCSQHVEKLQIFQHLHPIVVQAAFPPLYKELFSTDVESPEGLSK
#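 Luminescence from a UAS-regulated Photinus luciferase reporter in stably transfected Drosophila Schneider cells is measured; decreased signal marks ROR gamma inhibition. Fusion expression is induced by 700 uM copper sulfate for 20 hr.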
# SW480 rerep: A quantitative high throughput screen for small molecules that induce DNA re-replication in SW480 colon adenocarcinoma cells | SW480 DNA re-replication, Hoechst DNA content imaging, 48 h | AID 624297, 2012 | Potency, µM (doses to about 46.1 µM), without a hit: at the top dose re-replication activation, hits mostly activators | hit rate 1.8% among 340,000; further: potency means the concentration at half of the fitted maximal effect; % of control where 0% means no effect; nearly all actives have a fitted effect of over 55% in size
#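 Compounds, transferred as 23 nL by pin tool, were incubated with cells for 48 hr; DNA content per nucleus was then quantified by Hoechst staining and fluorescence plate imaging.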
# * hit, by the source's call; ? = inconclusive; . = no result shown; [ ] = another dose, or the depositor's remark. Unless noted, the call rests on the fitted dose curve; in most records, active means well fitted curve in the direction sought with a large enough effect; inconclusive means small, poorly fitted or top-dose-only effect, or another doubt; inactive means no such curve, though single readings can be large; an effect the other way counts as inactive or inconclusive.
SMILES,Gal4-VP16 FLuc,MCF10A rereplic,IL-1B inflam inh,RORgamma inh,SW480 rerep
Cc1cccc(C(=O)NN/C=C/C(=O)c2ccccc2)c1,5µM*,1%,70,6.3µM*,0%[9.22 µM]
COC(=O)c1ccc(NC(=O)CN(C)Cc2cccc(F)c2)cc1,0%[10 µM],1%,-105*,21%,?
O=[N+]([O-])/C=C/c1cc2ccccc2[nH]1,?,?,-4,10µM*,1%
O=C(CN1CCN(CC(=O)Nc2ccc3c(c2)OC2(CCCCC2)O3)CC1)Nc1cccc(F)c1,.,?,.,.,8%
COc1ccccc1NC(=O)N(Cc1ccco1)Cc1cc2cc(C)cc(C)c2[nH]c1=O,1%,?,?,?,?
CC(C)C[C@@H](CN1CCC[C@H]1CN1C(=O)C(=O)NC[C@@H]1Cc1ccccc1)N1C[C@H](Cc2ccc(O)cc2)N(CC2CCCCCC2)C(=O)C1=O,.,.,-76*,.,.
CC/C(Cc1ccccc1)=N\NC(=O)c1cc([N+](=O)[O-])cc([N+](=O)[O-])c1,-14%,-6%,4,7.9µM*,1%
Nc1c(C(=O)Nc2ccccc2)sc2nc3c(c(-c4ccco4)c12)CCC3,-1%,?,-25,32%,2%
C=CCC(=O)N1CCCC(CO)(Cc2ccc(F)cc2F)C1 (stereo not given),-2%,-13%,-18,-14%[1.91 µM],-6%
COc1ccccc1C(=O)Nc1nnc([C@H]2C[C@H](O)[C@@H](CO)O2)s1,.,.,33,.,.
CN(CCC#N)C(=O)c1cc2c(Cl)nc3ccccc3c2s1,-3%,-9%,-13,-5%,1%
O=C(COC(=O)c1ccccc1C(=O)c1ccccc1)NCCc1ccc(Cl)cc1Cl,-12%,?,-85*,23%,5%
COc1ccc(OCCN2CCC(C(=O)NC(c3ccc(F)cc3)c3ccc4ccccc4n3)CC2)cc1 (stereo not given),.,.,-50*,.,.
Nc1c(-c2ccc3c(c2)OCCO3)oc2ccccc2c1=O,7%,18µM*,-19,5%,21µM*
Cc1c(C(=O)NCc2ccc3c(c2)OCCO3)sc(=O)n1Cc1ccccc1F,.,.,-2,.,.
COCCn1c(SCCCc2ccccc2)nc2c1c(=O)[nH]c(=O)n2C,-4%,3%,-3,?,-5%
O=C(Nc1nnc(SCc2ccc(Cl)cc2)s1)c1cnccn1,14µM*,26%,4,13µM*,2%
O=C(Nc1ccc(NC(=O)c2ccco2)nc1)c1cccc(F)c1,-10%,-3%,-26,-7%,-15%
CC(C)N(C(=O)[C@H]1C[C@H](CC(=O)NCCC2=CCCCC2)C(=O)N2CCc3c([nH]c4cc(-c5ccco5)ccc34)[C@]12C)C(C)C,.,27%,-69*,.,9%
CC(C)C[C@H](NC(=O)c1nc[nH]c1C(=O)NC1CCN(C(=O)OC(C)(C)C)CC1)C(=O)OC(C)(C)C,7.1µM*,13µM*,-4,3.2µM*,1%
CC1(C(=O)NCc2cccs2)CCN1CCc1ccccc1 (stereo not given),.,.,10,.,.
CCCCSc1nc(C)cc(NC(=S)Nc2ccc(OC)cc2)n1,3.5µM*,?,55,1.3µM*,15%
Cc1ccc2sc(NNC(=O)C3COc4ccccc4O3)nc2c1C (stereo not given),8.9µM*,2%,-11,2µM*,-8%
O=C(NCc1ccncc1)[C@@H]1CCCN1C(=O)[C@@H]1CCCN1C(=O)c1ccccc1Cl,.,.,43,.,.
CCOc1ccc(S(=O)(=O)NCCC(=O)N2CCN(Cc3ccccc3)CC2)cc1,.,10%,0,.,0%
SMILES,Gal4-VP16 FLuc,MCF10A rereplic,IL-1B inflam inh,RORgamma inh,SW480 rerep
CC(/C=N/NC(=O)c1cccc(F)c1)=C\c1ccccc1,-18%,?,-1,-31%,15µM*
C=CCNC(=S)NCc1ccccc1OC,?,?,-7,11µM*,-2%
CCN(CC)CCCn1c(-c2ccccc2)nc2c(N3CCOCC3)nc(C)nc21,7%,.,.,0%,.
O=C(O)CCCCCCCCc1cn(CC2CCCCC2)nn1,1.8µM*,5%,41,4.5µM*,-6%
CCOC(=O)Cc1ccc(Nc2nc3cc(-c4sccc4C)sc3c(=O)n2C)cc1,.,.,0,.,.
O=C(NC1=NCCS1)c1ccncc1,5%,-3%,-3,-14%,-6%
O=C(O)Cc1ccc(NC(=O)c2cnccn2)cc1,?,-27%,7,11µM*,-12%
Cc1cc(-c2n[nH]c(=S)n2/N=C/C=C/c2ccco2)n[nH]1,-1%,14%,7,-2%,1%
CN(C)CC/C=C1/c2cc(F)ccc2Sc2ccc(Cl)cc21,.,44%,-51*,.,-80%
Cc1ccc(Nc2cc(C)nc(N3CCOCC3)n2)cc1,-6%,-3%,17,13%,6%
Cc1cc(Br)cc(C)c1NC(=S)NC(=O)CC(C)C,7.9µM*,5%,51,4.5µM*,-1%
Cc1cc(Cl)ccc1C(O)c1ncc(-c2cccc(C(F)(F)F)c2)[nH]1 (stereo not given),.,.,0,.,.
CC(=O)Oc1ccc(C(=O)NCCc2ccccc2)cc1,?,-21%,-16,?,-5%
CC(C)[C@H](NS(=O)(=O)c1ccccc1)C(=O)OCC(=O)NC(=O)NC1CCCCC1,.,-15%,3,.,-4%
CCc1nc(Nc2ccc(OC)cc2OC)c2oc3ccccc3c2n1,-29%,?,-12,?,?
Cc1ccc(NC(=O)c2cc(N(C)C)ccc2[P+](=O)O)cc1,?,12µM*,-5,15%,?
O=C(NCc1ccncc1)C(=O)N/N=C/c1ccc(OCc2ccccc2)cc1,-10%,4%,-3,6%,-8%
C[C@H](C[C@H](N)C(=O)O)C(=O)O,-8%,.,.,13%,.
O=[N+]([O-])c1cccc(NC(=S)Nc2nc(-c3ccccc3Cl)cs2)c1,2.5µM*,?,-59*,2µM*,22%
CN(C)CCCNS(=O)(=O)c1ccc(NC2CCCCCC2)c([N+](=O)[O-])c1,20µM*,?,-71*,-13%,?
CCCCCCCCCCCC(=O)OCC(O)CO (stereo not given),-1%,0%,.,8%[10 µM],-1%
CC(C)CC(=O)Nc1ccc(C(=O)COC(=O)Cc2n[nH]c(=O)c3ccccc23)cc1,.,5%,14,.,3%
CC(C)C(=O)N1CCN(c2ccc(NC(=O)c3ccc([N+](=O)[O-])o3)cc2Cl)CC1,5%[10 µM],?,-105*,?,15%
CCC1=NN(C(=O)C(=O)NCCc2ccccc2)C(O)(C(F)(F)F)C1 (stereo not given),1.8µM*,7%,14,0.63µM*,-12%
